Rce1 inhib: yeast Rce1p protease inhibitors, primary screen, biochemical, fluorescence, cell-free homogeneous; yeast membranes, quenched prenylated peptide cleavage fluorescence; calls only; hit rate 0.27% among 290,000;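 active means fall in fluorescence gain of 50% or more versus controls, with final raw signal at or below 3038400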;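 further: plate controls were neutral control wells for no effect and wells lacking membranes for full effect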
Kir21 inh: inhibitors of mouse Kir2.1 inward-rectifier potassium channel; Inward rectifier potassium channel 2 (Mus musculus), P35561; B-score at 10 µM; AID 1672, 2009; HEK293-Kir2.1, FluxOR thallium flux fluorescence; active compounds read low; hit rate 0.85% among 310,000;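 active means fluorescence ratio B-score at or below minus 3 SD of library scores, with starting-brightness B-score within 2 SD, cut at about -4.2 in these data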;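 further: channel flux triggered by added potassium and thallium sulfate stimulus; B-score of peak minus minimum fluorescence over baseline after thallium stimulus; more negative B-score means stronger Kir2.1 block with less thallium influx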
CHT PAM: CHT positive allosteric modulators, primary screen, cell-based, membrane potential dye, choline EC20; CHT-expressing cells; active compounds read high; LV-AA mutant CHT in HEK293 cells; B-score at 10 µM; hit rate 0.49% among 310,000; AID 488977, 2010;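 active means initial fluorescence not abnormally high and integrated response B-score, plate-corrected, over 3 SD above library mean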
Target sequence (Q9GZV3 whole entry, looked up): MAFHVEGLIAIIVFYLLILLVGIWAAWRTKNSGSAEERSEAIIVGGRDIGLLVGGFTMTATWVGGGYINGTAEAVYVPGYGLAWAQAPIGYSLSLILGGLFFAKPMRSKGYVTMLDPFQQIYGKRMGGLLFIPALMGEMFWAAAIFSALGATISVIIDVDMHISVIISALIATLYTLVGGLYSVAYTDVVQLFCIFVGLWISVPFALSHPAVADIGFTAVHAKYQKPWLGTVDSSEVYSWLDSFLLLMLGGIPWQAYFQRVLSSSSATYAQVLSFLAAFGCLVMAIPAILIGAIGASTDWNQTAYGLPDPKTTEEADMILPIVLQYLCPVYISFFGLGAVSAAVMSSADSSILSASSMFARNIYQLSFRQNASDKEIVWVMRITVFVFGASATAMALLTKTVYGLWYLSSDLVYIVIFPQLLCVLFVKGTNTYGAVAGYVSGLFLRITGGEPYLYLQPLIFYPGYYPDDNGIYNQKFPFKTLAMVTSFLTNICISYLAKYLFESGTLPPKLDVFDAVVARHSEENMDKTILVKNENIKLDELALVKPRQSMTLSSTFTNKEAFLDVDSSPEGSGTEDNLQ
ANO1 activ: TMEM16A chloride channel activators or potentiators, primary screen, cell-based, HTS. HEK293 TMEM16A/YFP-H148Q/I152L, iodide quench fluorescence; active compounds read low. B-score at 10 µM. AID 623877, 2012. hit rate 0.3% among 340,000. Anoctamin-1 (Mus musculus), Q8BHY3;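 active means fluorescence-ratio B-score plate-corrected deviation score at least 3 library SD below zero, with starting fluorescence score within 5 deviations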;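 further: channel opened by trigger with iodide after compound preincubation; score built on the fluorescence ratio of max minus min over baseline; more negative score means more quench and so TMEM16A activation or potentiation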
ANO1 block: TMEM16A chloride channel inhibitors, primary screen, cell-based, HTS; Anoctamin-1 (Mus musculus), Q8BHY3; AID 588511, 2011; normalized B-score (activity score, 25-100; higher = stronger inhibition) at 10 µM; hit rate 1.2% among 310,000; HEK293 TMEM16A/YFP iodide influx fluorescence, ionomycin;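 active means ratio plate-corrected score three or more library SD toward inhibition, starting fluorescence score within five deviations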;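 further: score derived from kinetic fluorescence span divided by baseline fluorescence per well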
CHT inh: inhibitors of human choline transporter CHT | CHT-expressing cells, membrane potential dye, choline response; active compounds read low | hit rate 0.86% among 310,000 | B-score at 10 µM | High affinity choline transporter 1 (Homo sapiens), Q9GZV3;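 active means B-score over 3 SD under the library average, and starting fluorescence ratio not unusually high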;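 further: choline stimulus applied at its EC90 after an EC20 pre-addition; B-score computed on integrated fluorescence ratio after choline addition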
CHT block conf: CHT inhibitors, confirmation, cell-based, membrane potential dye, duplicate | shares compounds with CHT inh | CHT-expressing cells, choline membrane potential dye; LV-to-AA substituted CHT, HEK293 cells | CHT activity remaining % of control (active compounds read low), % at 10 µM | hit rate 70% among 2,400 | AID 493221, 2011;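 active means choline transporter activity left, mean of duplicates at 10 µM, below buffer-only control mean minus 3 SD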;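 further: depolarization triggered by choline at its EC90 following an EC20 pre-addition; 0% = hemicholinium-3 full block and 100% = buffer-only control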
HEK293 MPD ctr: membrane potential effects in parental HEK293, counter-screen for CHT inhibitor project, cell-based, membrane potential dye; hit rate 4% among 2,400; shares compounds with CHT inh; membrane potential ratio readout (active if shifted either direction beyond buffer ±3SD; no single direction) at 10 µM; choline response; active = decrease or increase beyond buffer ±3SD;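 further: parental cells lack the transporter so any hit is non-specific; ratio is peak minus trough fluorescence over baseline after EC90 choline challenge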
TMEM16A reconf: TMEM16A chloride channel inhibitors, confirmation, cell-based, re-confirmation | inhibition, % at 10 µM | AID 652189, 2013 | HEK293 TMEM16A/YFP-H148Q, iodide quench fluorescence; ionomycin added to raise cell calcium | hit rate 39% among 2,300 | shares compounds with ANO1 block;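 active means mean duplicate percent inhibition, scaled so buffer wells are 0 and the reference blocker 100, over three buffer SD above buffer mean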
HEK293 Ca mobil: calcium mobilization in TMEM16A/YFP HEK293 cells, confirmation, counter-screen for TMEM16A inhibitor project; shares compounds with ANO1 block; Fluo4 calcium mobilization; calcium response (% of ionomycin), % at 10 µM; hit rate 2% among 2,300;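 active means duplicate-averaged calcium signal over 20% of the ionomycin maximum, relative to buffer baseline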;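 further: each well's signal is peak minus trough fluorescence divided by its pre-addition baseline; 0% = buffer wells and 100% = ionomycin wells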
YFP-HEK293 quench: iodide YFP quench changes in parental YFP-HEK293, counter-screen for TMEM16A inhibitor project, cell-based. shares compounds with ANO1 block. YFP ratio F(max-min)/F0 at 10 µM. 2,300 tested, under 10 active. ionomycin. AID 652233, 2013;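 active means yellow fluorescent protein signal ratio exceeding the buffer control mean by over 5 SD of those controls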;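 further: ratio is mean of duplicate wells from kinetic YFP trace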
ClC-1 inh: ClC-1 chloride channel inhibition, selectivity assay for TMEM16A inhibitor project, cell-based, voltage-dependent ClC-1. CHO ClC-1-YFP, iodide influx fluorescence quench; iodide control reads 0, buffer control 100. ratio percent, % at 10 µM. AID 652236, 2013. 2,300 tested, under 10 active. shares compounds with ANO1 block;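 active means duplicate-mean ratio percent above the mean of iodide-only control wells, which defines zero, plus 5 of their SD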;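 further: higher percent means stronger block of ClC-1 iodide influx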
* marks the source's active call; other numbers are inactive results; i = inactive; . = not tested or not shown. Most compounds without a hit are left out; they make up all but 3.2% or so of the library.

SMILES	Rce1 inhib	Kir21 inh	CHT PAM	ANO1 activ	ANO1 block	CHT inh	CHT block conf	HEK293 MPD ctr	TMEM16A reconf	HEK293 Ca mobil	YFP-HEK293 quench	ClC-1 inh
Cc1ccc(C)c(NC(=O)CN(C)C(=O)c2cccc(N3C(=O)CCC3=O)c2)c1	i	-0.11	i	i	i	i	.	.	.	.	.	.
Cc1ccc(-c2csc(NC(=O)c3ccc(Br)cc3)c2C(=O)O)cc1	i	0.2	i	i	100*	-5.32*	50.6%*	i	28.5%*	i	-1.17	0.5
Cc1nnc(SCc2cnc(-c3ccc(C(C)C)cc3)s2)n1C	.	.	i	i	100*	-11.7*	48.9%*	i	24.0%*	i	-0.926	3.5
Cc1cccc2cc(C#N)c(NCCNC(=S)NCCCN3CCOCC3)nc12	i	-1.56	i	i	i	i	.	.	.	.	.	.
Cc1ccc(S(=O)(=O)N/N=C/c2cc(Br)ccc2O)cc1	i	-0.55	i	i	100*	-5.59*	67.4%*	i	19.5%*	i	-0.887	-11.5
COC(=O)C1=C[C@@H](C(=O)OC)[C@@H]2C3=C(C(=O)C2(C)C)[C@H](c2ccccc2)[C@@H]2C(=O)N(C)C(=O)[C@@H]2[C@@H]3C1	i	-1.05	i	i	i	i	.	.	.	.	.	.
CSc1ccc(-c2sc(Nc3ccccc3)n[n+]2-c2ccc(F)cc2)cc1	i	-0.92	i	i	i	i	.	.	.	.	.	.
CN1CCC(N(C)C(=O)c2ccc(Cl)c(S(=O)(=O)N3CCCCC3)c2)CC1	.	.	.	i	.	.	.	.	.	.	.	.
CCSC(=S)c1c(C)[nH]n(-c2ccccc2)c1=O	i	0.63	i	i	100*	-8.77*	i	i	29.0%*	i	-0.747	-8.0
O=C(Nc1ccc(Br)cc1)Nn1cnnc1	i	0.65	i	i	i	i	.	.	.	.	.	.
CNC(=O)COC(=O)C1CCN(S(=O)(=O)c2ccc3c(c2)OCCO3)CC1	.	.	.	i	.	.	.	.	.	.	.	.
CCC[C@@H](CN[C@@H](CNC)C(C)C)NCCCCc1ccccc1	i	-2.19	i	i	i	i	.	.	.	.	.	.
O=S(=O)(Nc1nc2ccccc2s1)c1ccc(Cl)s1	i	0.02	i	i	100*	-5.21*	55.8%*	i	30.5%*	i	-0.848	-16.0
O=C(c1ccccc1Br)N1CCCC(c2nc(-c3cccs3)no2)C1 (configuration not stated)	i	-1.85	i	i	25*	-6.31*	i	i	19.0%*	i	-1.04	-15.0
Cc1noc(C)c1C(=O)Nc1sc(C)c(-c2ccccc2)c1C#N	i	0.03	i	i	25*	-5.16*	70.6%*	i	46.5%*	i	-1.2	-7.5
Cc1ccc(F)cc1NC(=O)c1ccc(NS(=O)(=O)c2ccc(Br)s2)cc1	i	1.32	i	i	25*	-7.11*	49.7%*	i	i	i	-0.85	0.5
CN(Cc1ccc(Br)cc1)CC(O)COc1cccc(Br)c1 (configuration not stated)	i	-3.6	i	i	i	i	.	.	.	.	.	.
CN1CCN(S(=O)(=O)c2ccc(Oc3ccc(F)c(Cl)c3)nc2)CC1	i	-0.67	i	i	i	i	.	.	.	.	.	.
Cc1csc2c(N3CCN(C(=S)Nc4ccc(C(F)(F)F)cc4)CC3)ncnc12	i	0.2	i	i	100*	-6.16*	54.5%*	i	i	i	-1.14	-18.5
CN(c1cccc(NC(=O)Nc2cccc(Cl)c2)c1)S(C)(=O)=O	i	-0.5	i	i	100*	-6.66*	51.3%*	i	42.5%*	i	-1.05	-12.0
C=CCc1ccc(O)c(-c2ccc(O)c(CC=C)c2)c1	i	-2.57	i	i	100*	-7.03*	61.8%*	i	56.0%*	i	-0.879	-13.5
COc1ccccc1NC(=O)c1ccc(C(=O)c2ccccc2)o1	i	-0.93	i	i	100*	-4.99*	i	i	19.0%*	i	-0.961	1.0
COc1ccccc1/C(C)=N/Oc1cc(N)cc([N+](=O)[O-])c1	.	.	.	i	.	.	.	.	.	.	.	.
N#C/C(=N\Nc1cccc(C(F)(F)F)c1)C(=O)c1ccsc1	i	-1.15	i	i	25*	-10.1*	35.0%*	i	37.5%*	i	-1.08	-19.0
CC(C)c1cc(C(=O)N2CCCC(CCC(=O)N3CCN(c4ccccn4)CC3)C2)no1 (configuration not stated)	i	0.17	i	i	25*	-5.95*	47.2%*	i	i	i	-1.03	-17.5
O=C1CC(O)(C(F)(F)F)Oc2c1ccc1ccccc21 (configuration not stated)	i	0.51	i	i	100*	-8.13*	46.0%*	i	54.0%*	37.5%*	-1.09	-24.5
